# According to PMC5700166:
# Numbering of substitutions follows the chain as printed.
# Key:
# Assay in all cases: protein-binding microarray (PBM); PBM: ~300 nM protein, 6 mM HEPES pH 7.8, 80 mM KCl, 0.5 mM EDTA, 0.5 mM EGTA, 6% glycerol, 35 ng/ul poly-dIdC, 1% milk, 1 h, room temperature; Ap Aiptasia and Nv Nematostella (sea anemones) / Co Capsaspora / Aq Amphimedon (sponge) / Dm Drosophila / Hu human; RHD is the Rel homology domain; high values mean tight binding
# Conditions in all cases: dsDNA, one strand shown
# [1] = biological target: T1, GST-Co-NF-kB (Capsaspora owczarzaki, UniProt F1ARL5 200-546)
# T1 sequence: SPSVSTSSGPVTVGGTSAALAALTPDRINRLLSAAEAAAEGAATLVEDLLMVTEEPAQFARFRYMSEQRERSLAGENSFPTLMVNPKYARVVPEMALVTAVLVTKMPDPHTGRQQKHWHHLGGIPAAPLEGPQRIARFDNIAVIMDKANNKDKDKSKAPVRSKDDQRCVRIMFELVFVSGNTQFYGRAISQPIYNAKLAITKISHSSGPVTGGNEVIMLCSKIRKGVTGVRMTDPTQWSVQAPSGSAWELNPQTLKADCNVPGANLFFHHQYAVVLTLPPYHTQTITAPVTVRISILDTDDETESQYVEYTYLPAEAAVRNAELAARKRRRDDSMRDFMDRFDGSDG
# [2] = biological target: T2, GST-Ap-NF-kB RHD (Exaiptasia pallida (Aiptasia), UniProt A0A913YAJ5 2-422)
# T2 sequence: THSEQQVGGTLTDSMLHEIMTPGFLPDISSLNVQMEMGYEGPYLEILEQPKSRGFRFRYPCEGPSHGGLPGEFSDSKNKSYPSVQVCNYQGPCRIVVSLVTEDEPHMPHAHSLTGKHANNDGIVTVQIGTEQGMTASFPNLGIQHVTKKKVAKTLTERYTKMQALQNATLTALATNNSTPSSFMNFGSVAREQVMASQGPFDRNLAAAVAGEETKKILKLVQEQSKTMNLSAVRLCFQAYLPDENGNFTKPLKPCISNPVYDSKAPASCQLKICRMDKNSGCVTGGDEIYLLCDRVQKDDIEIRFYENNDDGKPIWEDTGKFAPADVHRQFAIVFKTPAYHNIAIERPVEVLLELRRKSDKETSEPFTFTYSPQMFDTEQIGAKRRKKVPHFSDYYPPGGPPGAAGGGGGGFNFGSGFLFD
# [3] = biological target: T3, GST-Nv-NF-kB (Cys allele) (Nematostella vectensis, UniProt E5G601 2-411)
# T3 sequence: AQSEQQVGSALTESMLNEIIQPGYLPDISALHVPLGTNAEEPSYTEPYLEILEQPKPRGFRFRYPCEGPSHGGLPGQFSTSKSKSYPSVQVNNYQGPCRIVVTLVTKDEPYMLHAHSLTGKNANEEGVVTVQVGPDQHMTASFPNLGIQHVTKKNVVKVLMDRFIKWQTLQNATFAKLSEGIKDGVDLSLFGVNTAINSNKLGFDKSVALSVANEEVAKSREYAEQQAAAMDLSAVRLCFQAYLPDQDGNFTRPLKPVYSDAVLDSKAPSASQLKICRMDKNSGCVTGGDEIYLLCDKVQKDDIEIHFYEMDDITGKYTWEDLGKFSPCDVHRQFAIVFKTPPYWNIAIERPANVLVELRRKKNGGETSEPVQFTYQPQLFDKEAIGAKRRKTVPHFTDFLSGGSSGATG
# [4] = biological target: T4, GST-Dm-Relish (Drosophila melanogaster, UniProt Q94527 99-473)
# T4 sequence: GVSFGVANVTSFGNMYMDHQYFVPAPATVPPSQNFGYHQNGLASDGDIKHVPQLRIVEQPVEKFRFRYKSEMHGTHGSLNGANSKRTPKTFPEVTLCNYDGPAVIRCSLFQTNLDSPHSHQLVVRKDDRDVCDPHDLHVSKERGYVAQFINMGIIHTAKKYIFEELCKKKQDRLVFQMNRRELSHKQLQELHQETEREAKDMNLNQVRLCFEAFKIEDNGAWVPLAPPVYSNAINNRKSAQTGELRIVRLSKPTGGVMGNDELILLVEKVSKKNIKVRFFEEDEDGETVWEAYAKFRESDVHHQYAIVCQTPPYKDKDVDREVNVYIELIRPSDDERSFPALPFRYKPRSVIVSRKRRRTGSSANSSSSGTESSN
# [5] = biological target: T5, GST-Nv-NF-kB (Ser allele) (Nematostella vectensis, UniProt A7UNT2 2-411)
# T5 sequence: T3 sequence with Q21R, C66S, S207N, E215Q, V217A, E225K, A268E, D399E
sequence,measurement,setting,value
CCGATTAACATCAGATACCAGGGTGATGTTAATCGGGTCTTGATTCGCTTGACGCTGCTG,binding signal,[1],1.09 z-score
CCGATTAACATCAAGGGGGGATATGATGTTAATCGGGTCTTGATTCGCTTGACGCTGCTG,binding signal,[2],5.79 z-score
same,binding signal,[3],4.88 z-score
same,binding signal,[1],6.15 z-score
same,binding signal,[4],4.29 z-score
CCGATTAACATCAATTTTTGCCCTGATGTTAATCGGGTCTTGATTCGCTTGACGCTGCTG,binding signal,[1],1.72 z-score
CCGATTAACATCACACCCGCAACTGATGTTAATCGGGTCTTGATTCGCTTGACGCTGCTG,binding signal,[1],1.54 z-score
CCGATTAACATCACCCGCGCTCATGATGTTAATCGGGTCTTGATTCGCTTGACGCTGCTG,binding signal,[2],1.32 z-score
same,binding signal,[4],1.06 z-score
CCGATTAACATCAACCCCAGCTCTGATGTTAATCGGGTCTTGATTCGCTTGACGCTGCTG,binding signal,[2],1.01 z-score
same,binding signal,[3],1.21 z-score
same,binding signal,[1],1.8 z-score
same,binding signal,[4],1.14 z-score
CCGATTAACATCAAGATTAGGGATGATGTTAATCGGGTCTTGATTCGCTTGACGCTGCTG,binding signal,[2],1.31 z-score
CCGATTAACATCAACCCCCCCCCTGATGTTAATCGGGTCTTGATTCGCTTGACGCTGCTG,binding signal,[2],5.71 z-score
same,binding signal,[5],4.2 z-score
same,binding signal,[1],5.49 z-score
same,binding signal,[4],5.26 z-score
CCGATTAACATCACTGGGAGGGCTGATGTTAATCGGGTCTTGATTCGCTTGACGCTGCTG,binding signal,[2],1.08 z-score
same,binding signal,[1],1.47 z-score
CCGATTAACATCAGATAGGTACTTGATGTTAATCGGGTCTTGATTCGCTTGACGCTGCTG,binding signal,[5],2.46 z-score
CCGATTAACATCAAGGGGGGGGATGATGTTAATCGGGTCTTGATTCGCTTGACGCTGCTG,binding signal,[2],7.71 z-score
same,binding signal,[1],7.64 z-score
same,binding signal,[4],5.31 z-score
CCGATTAACATCAGTACCTCGTATGATGTTAATCGGGTCTTGATTCGCTTGACGCTGCTG,binding signal,[5],1.04 z-score
CCGATTAACATCACCCCCCCCCCTGATGTTAATCGGGTCTTGATTCGCTTGACGCTGCTG,binding signal,[2],5.35 z-score
same,binding signal,[1],7.37 z-score
same,binding signal,[4],4.97 z-score
CCGATTAACATCAAGAACCTTCTTGATGTTAATCGGGTCTTGATTCGCTTGACGCTGCTG,binding signal,[3],1.02 z-score
CCGATTAACATCACTACCCCGGATGATGTTAATCGGGTCTTGATTCGCTTGACGCTGCTG,binding signal,[2],1.88 z-score
same,binding signal,[1],3.19 z-score
CCGATTAACATCAAGGGGGGGGGTGATGTTAATCGGGTCTTGATTCGCTTGACGCTGCTG,binding signal,[2],5.14 z-score
same,binding signal,[1],7.25 z-score
same,binding signal,[4],5.34 z-score
CCGATTAACATCAAAGAGGAGTCTGATGTTAATCGGGTCTTGATTCGCTTGACGCTGCTG,binding signal,[3],1.23 z-score
CCGATTAACATCAGGTAATATATTGATGTTAATCGGGTCTTGATTCGCTTGACGCTGCTG,binding signal,[5],2.14 z-score
CCGATTAACATCACCCCCCCCCATGATGTTAATCGGGTCTTGATTCGCTTGACGCTGCTG,binding signal,[2],4.92 z-score
same,binding signal,[5],3.7 z-score
same,binding signal,[1],7.08 z-score
same,binding signal,[4],5.37 z-score
CCGATTAACATCAGTGGTACTTGTGATGTTAATCGGGTCTTGATTCGCTTGACGCTGCTG,binding signal,[5],1.44 z-score
same,binding signal,[4],1.25 z-score
CCGATTAACATCAATCAGCGGGGTGATGTTAATCGGGTCTTGATTCGCTTGACGCTGCTG,binding signal,[2],1.21 z-score
same,binding signal,[1],2.43 z-score
CCGATTAACATCACTAGGCGGGATGATGTTAATCGGGTCTTGATTCGCTTGACGCTGCTG,binding signal,[2],1.56 z-score
same,binding signal,[1],1.92 z-score
CCGATTAACATCACTAGGTAGTCTGATGTTAATCGGGTCTTGATTCGCTTGACGCTGCTG,binding signal,[5],1.04 z-score
